# Screens from PubChem BioAssay.
# CFTR F508del cor = F508del CFTR correction, initial screen, CFBE line, single point; AID 720511, 2013; 350,000 tested, 0.36% active; activity (quench increase), % at 7.58 µM; CFBE cells, YFP halide quenching; stimulated with forskolin plus potentiator P3; % fluorescence drop versus neutral controls;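 active means mean added fluorescence quench of at least 8% versus neutral control, with both replicates also reaching 8%; inconclusive means only one of the mean or replicate conditions met; inactive means mean below 8% and not both replicates reaching 8%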;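 further: cells transiently co-express mutant CFTR-F508del with the halide-sensitive YFP; corrector assay measuring rescue of mutant channel to the surface after 24 h compound exposure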
# dFosB act = activators of delta FosB homodimer, primary screen, biochemical, fluorescence polarization, TAMRA-CDK5 oligo, single point; AID 493131, 2011; Protein FosB (Mus musculus), P13346; 340,000 tested, 0.99% active; activation, % at 25 µM; purified delta FosB; percent of positive-control signal above neutral wells;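 active means mean activation above about 17%, with every replicate also reaching it, limit read from the data, passing the limit was not always enough; inconclusive means only one of the two conditions met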
# PvdQ acylase = P. aeruginosa PvdQ acylase inhibitors, primary screen, biochemical, fluorescence, plate reader and imaging, single point | PvdQ acylase [Pseudomonas aeruginosa LESB58] | purified PvdQ acylase | inhibition, % at 10 µM | 340,000 tested, 0.063% active; in the data active means inhibition above about 30%, passing the limit was not always enough; inconclusive means no clear call, values can overlap the other calls;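 further: 0% = vehicle neutral wells and 100% = reference inhibitor wells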
# RAD54 inh = inhibitors of human RAD54 branch migration, primary screen, biochemical, fluorescence, single point; 360,000 tested, 0.14% active; inhibition, % at 10.4 µM; AID 602329, 2012; RAD54 Holliday junction branch migration, FAM/BHQ fluorescence;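 active means mean normalized replicate activity at least 40 and at least half of replicates scoring 40 or more; inconclusive means only one of the two criteria met; inactive means mean below 40 and under half of replicates reaching 40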;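 further: 0% = median of neutral control wells and 100% = median of positive control wells; inhibitors cause a drop in the FAM fluorescence signal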
# RAD52 anneal inh = RAD52 DNA annealing inhibitors, primary screen, biochemical, FRET, single point, set 2; DNA repair protein RAD52 homolog (Homo sapiens), P43351; recombinant RAD52 DNA annealing, FRET fluorescence; inhibition, % at 18.7 µM; 360,000 tested, 0.46% active; AID 651710, 2012;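 active means every replicate showing at least 50% inhibition; inconclusive means mean inhibition at least 50% but not in every replicate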
# Glyco luc inh = increase of ERlucT glycosylation luciferase signal, primary screen, N-linked glycosylation inhibitor project, D54 ERlucT cells, luminescence, set 2; reporter increase, % at 12.5 µM; AID 588692, 2011; 360,000 tested, 0.23% active; D54 ERlucT glycosylation luciferase reporter, 24 h; percent of 100 nM tunicamycin response;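 active means mean luciferase reporter signal, scaled so untreated is 0 and the glycosylation-blocking control 100, at or above a set limit in every replicate; inconclusive means mean reaches the limit but not every replicate does; inactive means mean below the limit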;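 further: luciferase carries N-glycosylation sites so blocking glycosylation raises the light; 0% = median of neutral control wells and 100% = median of 100 nM tunicamycin wells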
# Numbers without * were called inactive; i = inactive; ? = inconclusive; . = no result shown; ! = not confirmed by another sample. Only some compounds are listed: those with a hit (about 1.5% of all), similar ones and a draw of the others.
SMILES,CFTR F508del cor,dFosB act,PvdQ acylase,RAD54 inh,RAD52 anneal inh,Glyco luc inh
O=C1NC(=O)N(c2cccc(Cl)c2)C(=O)/C1=C\c1ccc(Sc2nc3ccccc3[nH]2)o1,-2,49*,-9,.,-351,1
COC(=O)[C@@H]1[C@@H](CO)[C@@H]2Cn3c(ccc(/C=C/c4ccccc4)c3=O)[C@H]1N2CC1CCCC1,-1,.,.,8,8,.
CC[n+]1c(/C=C/C=C/c2ccc(N(C)C)cc2)sc2ccccc21,-10,155*,-1,25,20,28*
C[C@H]1CCCC(=O)CCC/C=C/c2cc(O)cc(O)c2C(=O)O1,-3,-14,-10,8,9,-7
CC(C)N1C(=O)/C(=C/C=C/c2ccco2)C(=O)N(Cc2ccco2)C1=O,.,-15,-13,-35,.,30*
CC=Cc1ccc2n(c1=O)C[C@@H]1[C@@H](CO)[C@H](C(=O)OC)[C@H]2N1S(=O)(=O)c1ccccc1C (mixture of isomers),-1,.,.,-3,56*,.
CCN1[C@@H]2c3ccc(-c4ccc(OC)cc4)c(=O)n3C[C@H]1[C@H](CO)[C@H]2C(=O)OC,.,.,.,8,5,.
O=C1NC(=O)N(c2ccccc2)C(=O)/C1=C/c1ccc(Sc2ccccc2)o1,.,-10,-12,.,.,1
C[C@H]1CCC/C=C/[C@@H]2C[C@H](O)C[C@H]2[C@H](O)/C=C/C(=O)O1,16*!,-2,5,-2,-2,-3
CCOc1ccccc1-n1c(O)c(C=Nc2ccc(N(CC)CC)cc2)c(=O)[nH]c1=O,.,-3,4,-17,.,29*
O=C1NC(=O)C(=Cc2ccc(N3CCOCC3)o2)C(=O)N1,9.2*,0,-5,.,-164,1
CCC1(CC)C(=O)N(C)C(=O)NC1=NC,-1,-7,-12,.,-8,-1
CC[C@H]1CN2CCC1C[C@H]2[C@H](O)c1ccnc2ccc(OC)cc12 (some centres not stated),9.8*,4,4,7,-13,0
COc1ccc(C(C)=O)cc1CC(C(=O)c1ccc(C)cc1)N(C)C (configuration not stated),.,-8,3,0,-20,1
COc1ccc(C#Cc2ccc([C@@H]3[C@@H](CO)N4CCCCN(C(=O)Cc5ccccc5)C[C@@H]34)cc2)cc1,0,.,.,6,-30,.
CCC1(C)OC(c2ccccc2)=C/C(=C/C=C2C(=O)NC(=O)NC2=O)O1 (configuration not stated),15*,-1,0,.,-8,2
O=C(Cc1cccnc1)N1CCCCN2[C@H](C1)[C@@H](c1ccc(C#CC3CC3)cc1)[C@@H]2CO,0,.,.,-15,1,.
O=C1NC(=O)N(Cc2ccccc2)C(=O)/C1=C/C=C/c1ccco1,-5,-21,-5,.,-156,32*
O=C(Cc1ccccc1)N1CCCCN2[C@H](CO)[C@@H](c3ccc(-c4ccccc4)cc3)[C@@H]2C1,1,.,.,-4,-7,.
CCC1(Oc2ccccc2)C(=O)NC(=O)NC1=O,5,4,-13,-5,-11,2
COC1C(C)OC(OC2CC(C)(O)Cc3cc4c(c(O)c32)C(=O)c2c(O)cc3c(c2C4=O)OC2OC3(C)C(O)C(N(C)C)C2O)C(OC)C1(C)OC (configuration not stated),20*,-18,-12,.,i,-12
COc1ccc(-[n+]2c(-c3ccccc3)cc(-c3ccccc3)cc2-c2ccccc2)cc1,3,.,.,.,11,.
C/C=C/c1ccc(C2[C@@H]3CN(C(=O)C4CCC4)C[C@H]2N3)cc1 (some centres not stated),3,.,.,.,.,.
COc1c2c(cc3c1OCO3)CCN(C)C2,-15,-1,-11,-10,-8,0
C[n+]1c(-c2ccccc2)sc2ccccc21,3,0,3,-3,-7,3
SMILES,CFTR F508del cor,dFosB act,PvdQ acylase,RAD54 inh,RAD52 anneal inh,Glyco luc inh
CCn1c(O)c(C=Nc2ccc(N3CCOCC3)cc2)c(=O)n(CC)c1=S,.,-34,-19,-55,.,1
O=C1NC(=O)N(c2ccccc2F)C(=O)/C1=C/c1ccc(Sc2nc3ccccc3[nH]2)o1,.,27*,2,-44,i,2
CCN1C(=O)C(=C/C=C/c2ccco2)C(=O)N(CC)C1=S,.,57*,-7,.,i,5
c1ccc2c(c1)-c1cccc3cccc-2c13,6,-3,-10,-3,-5,1
COc1ccc(CN2C(=O)NC(=O)/C(=C\c3ccco3)C2=O)cc1,1,-17,-2,-27,-177,2
CCn1c(O)c(C=Nc2ccc(N3CCOCC3)c(Br)c2)c(=O)n(CC)c1=S,.,24*,-11,-13,.,3
COc1ccc(C#Cc2ccc([C@H]3[C@@H](CO)N4CCCCN(C(=O)Cc5ccncc5)C[C@@H]34)cc2)cc1,0,.,.,-20,-73,.
COC(=O)[C@H]1[C@H](CO)[C@H]2Cn3c(ccc(-c4ccccc4F)c3=O)[C@@H]1N2CC1CCCC1,.,.,.,-14,6,.
COc1cc([C@@H]2c3cc4c(cc3[C@@H](OC)[C@H]3COC(=O)[C@H]23)OCO4)cc(OC)c1O,9.3*,1,1,1,-9,?
CC=Cc1ccc2n(c1=O)C[C@H]1[C@H](CO)[C@@H](C(=O)OC)[C@@H]2N1S(=O)(=O)c1ccccc1C (mixture of isomers),0,.,.,5,53*,.
CCOC(=O)c1c(C)n(Cc2ccccc2)c2ccc(OCC(O)Cn3nc(C)nc3C)cc12 (configuration not stated),3,-5,6,-7,6,-1
c1ccc2c(c1)[IH]c1ccccc1-2,-16,33*,-14,52*,47,54*
COc1ccc(-c2ccc3n(c2=O)C[C@@H]2[C@@H](CO)[C@H](C(=O)O)[C@H]3N2C(=O)c2ccccc2F)cc1,.,.,.,7,6,.
CN1C(=O)NC(=O)C2(CCCC2)C1=O,10*,5,-18,-2,-15,2
COc1cc2c(cc1O)C[C@H]1NCCc3cc4c(c-2c31)OCO4,6,24*,-19,21,89*,18
CC1=NCCc2c1[nH]c1cc(O)ccc21,32*,9,10,-196,i,-4
Nc1ccc(Cl)c(Cl)c1,12*,-13,-13,-29,-8,4
